Out of some 5,500 compounds screened, about 2,000 (36%) were called active. About 18% were inconclusive and are not listed. Cut-off read from the data, not from the text of the source: active = normalized growth mostly below about 0.91 (no sharp cut-off); inconclusive = no clear call, values can overlap the other calls; inactive = mostly above about 0.92. This is one part of the list.
Assay: chemical genetic growth profiling, strain panel (AID 1159580);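 note: tested at 20 µM; growth read once vehicle control cultures reached saturation at 30 °C; 1 = growth at the plate median or of vehicle wells; lower values mean less growth of the strain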
Settings: growth OD

Measured: normalized growth

C=C1CCC2C(CC2(C)C)C(=O)CCC1O (stereo unspecified)
inactive: S. cerevisiae deletion strains, locus YJL168C, strain set2, active compounds read low 1.01 | S. cerevisiae deletion strains, locus YJL187C, strain SWE1 (second series), active compounds read low 1.06 | S. cerevisiae deletion strains, locus YJL187C, strain SWE1, active compounds read low 0.993 | S. cerevisiae deletion strains, locus YJR066W, strain TOR1, active compounds read low 0.949 | S. cerevisiae deletion strains, locus YKL009W, strain mrt4, active compounds read low 1.02 | S. cerevisiae deletion strains, locus YKL068W, active compounds read low 1 | S. cerevisiae deletion strains, locus YKL085W, strain MDH1 (second series), active compounds read low 0.993 | S. cerevisiae deletion strains, locus YKL085W, strain MDH1, active compounds read low 0.993 | S. cerevisiae deletion strains, locus YKL160W, strain elf1, active compounds read low 0.982 | S. cerevisiae deletion strains, locus YKR001C, strain vps1, active compounds read low 1.02 | S. cerevisiae deletion strains, locus YKR026C, strain gcn3, active compounds read low 1 | S. cerevisiae deletion strains, locus YKR091W, strain srl3, active compounds read low 0.988 | S. cerevisiae deletion strains, locus YLL001W, strain dnm1, active compounds read low 0.954 | S. cerevisiae deletion strains, locus YLL026W, active compounds read low 1 | S. cerevisiae deletion strains, locus YLL041C, strain sdh2, active compounds read low 0.987 | S. cerevisiae deletion strains, locus YLR027C, strain aat2, active compounds read low 0.996 | S. cerevisiae deletion strains, locus YLR039C, strain RIC1, active compounds read low 1.04 | S. cerevisiae deletion strains, locus YLR058C, strain SHM2, active compounds read low 1.04 | S. cerevisiae deletion strains, locus YLR102C, strain apc9, active compounds read low 1.01 | S. cerevisiae deletion strains, locus YLR113W, strain HOG1, active compounds read low 1.01 | S. cerevisiae deletion strains, locus YLR221C, strain rsa3, active compounds read low 1.04 | S. cerevisiae deletion strains, locus YLR258W, strain gsy2, active compounds read low 0.993 | S. cerevisiae deletion strains, locus YLR262C, strain YPT6 (second series), active compounds read low 1.01 | S. cerevisiae deletion strains, locus YLR268W, strain sec22, active compounds read low 1 | S. cerevisiae deletion strains, locus YLR320W, strain mms22, active compounds read low 1.06 | S. cerevisiae deletion strains, locus YLR342W, strain FKS1, active compounds read low 0.997 | S. cerevisiae deletion strains, locus YLR357W, strain rsc2, active compounds read low 0.981 | S. cerevisiae deletion strains, locus YLR370C, strain arc18, active compounds read low 1 | S. cerevisiae deletion strains, locus YLR371W, strain rom2, active compounds read low 1.02 | S. cerevisiae deletion strains, locus YLR384C, strain iki3, active compounds read low 1.01 | S. cerevisiae deletion strains, locus YLR418C, strain cdc73, active compounds read low 1.05 | S. cerevisiae deletion strains, locus YML016C, strain PPZ1, active compounds read low 1.02 | S. cerevisiae deletion strains, locus YML032C, strain rad52, active compounds read low 1.01 | S. cerevisiae deletion strains, locus YML120C, strain ndi1, active compounds read low 0.965 | S. cerevisiae deletion strains, locus YML124C, strain tub3, active compounds read low 1.01 | S. cerevisiae deletion strains, locus YMR058W, strain fet3, active compounds read low 0.98 | S. cerevisiae deletion strains, locus YMR078C, strain ctf18, active compounds read low 1.01 | S. cerevisiae deletion strains, locus YMR125W, strain sto1, active compounds read low 0.973 | S. cerevisiae deletion strains, locus YMR129W, active compounds read low 1.01 | S. cerevisiae deletion strains, locus YMR205C, strain PFK2, active compounds read low 0.955 | S. cerevisiae deletion strains, locus YMR223W, strain ubp8, active compounds read low 1.03 | S. cerevisiae deletion strains, locus YMR231W, strain pep5, active compounds read low 1.01 | S. cerevisiae deletion strains, locus YMR307W, strain GAS1, active compounds read low 1.07 | S. cerevisiae deletion strains, locus YNL067W, strain RPL9B, active compounds read low 1.03 | S. cerevisiae deletion strains, locus YNL071W, strain lat1, active compounds read low 0.992 | S. cerevisiae deletion strains, locus YNL128W, strain TEP1, active compounds read low 0.993 | S. cerevisiae deletion strains, locus YNL183C, strain NPR1, active compounds read low 0.968 | S. cerevisiae deletion strains, locus YNL209W, strain ssb2, active compounds read low 0.987 | S. cerevisiae deletion strains, locus YNL233W, strain BNI4, active compounds read low 1.05 | S. cerevisiae deletion strains, locus YNL248C, strain rpa49, active compounds read low 1.01 | S. cerevisiae deletion strains, locus YNL250W, strain rad50, active compounds read low 1.05 | S. cerevisiae deletion strains, locus YNL271C, strain bni1, active compounds read low 1.01 | S. cerevisiae deletion strains, locus YNL298W, strain CLA4, active compounds read low 1.03 | S. cerevisiae deletion strains, locus YNL307C, strain MCK1, active compounds read low 1.03 | S. cerevisiae deletion strains, locus YNL322C, strain KRE1 (second series), active compounds read low 0.974 | S. cerevisiae deletion strains, locus YNL322C, strain KRE1, active compounds read low 0.991 | S. cerevisiae deletion strains, locus YNR049C, strain mso1, active compounds read low 0.995 | S. cerevisiae deletion strains, locus YNR052C, strain pop2, active compounds read low 1.03 | S. cerevisiae deletion strains, locus YOL012C, strain htz1 0.879 | S. cerevisiae deletion strains, locus YOL147C, strain pex11, active compounds read low 1 | S. cerevisiae deletion strains, locus YOR001W, strain rrp6, active compounds read low 1.02 | S. cerevisiae deletion strains, locus YOR061W, strain CKA2, active compounds read low 1.02 | S. cerevisiae deletion strains, locus YOR069W, strain VPS5, active compounds read low 1.01 | S. cerevisiae deletion strains, locus YOR070C, strain gyp1, active compounds read low 1.02 | S. cerevisiae deletion strains, locus YOR080W, strain dia2, active compounds read low 0.995 | S. cerevisiae deletion strains, locus YOR083W, strain WHI5, active compounds read low 0.988 | S. cerevisiae deletion strains, locus YOR106W, strain vam3, active compounds read low 0.961 | S. cerevisiae deletion strains, locus YOR136W, strain idh2, active compounds read low 1.01 | S. cerevisiae deletion strains, locus YOR144C, strain elg1, active compounds read low 1 | S. cerevisiae deletion strains, locus YOR184W, strain ser1, active compounds read low 0.989 | S. cerevisiae deletion strains, locus YOR231W, strain MKK1, active compounds read low 0.994 | S. cerevisiae deletion strains, locus YOR265W, strain rbl2, active compounds read low 0.992 | S. cerevisiae deletion strains, locus YOR270C, strain vph1, active compounds read low 0.986 | S. cerevisiae deletion strains, locus YOR290C, strain snf2, active compounds read low 0.956 | S. cerevisiae deletion strains, locus YOR316C, strain cot1, active compounds read low 1.03 | S. cerevisiae deletion strains, locus YPL051W, strain arl3, active compounds read low 1 | S. cerevisiae deletion strains, locus YPL078C, strain atp4, active compounds read low 0.946 | S. cerevisiae deletion strains, locus YPL106C, strain sse1, active compounds read low 0.958 | S. cerevisiae deletion strains, locus YPL240C, strain hsp82, active compounds read low 0.998 | S. cerevisiae deletion strains, locus YPL256C, strain CLN2, active compounds read low 1.02 | S. cerevisiae deletion strains, locus YPR119W, strain clb2, active compounds read low 1.02 | S. cerevisiae deletion strains, locus YPR141C, strain kar3, active compounds read low 1.01 | S. cerevisiae deletion strains, locus YPR163C, strain tif3, active compounds read low 1.02 | S. cerevisiae deletion strains, locus YPR167C, strain met16, active compounds read low 1.02 | S. cerevisiae deletion strains, strain wtn01, active compounds read low 1.01 | S. cerevisiae strains, strain wild type, active compounds read low 0.989

Reference: PubChem BioAssay AID1159580 (chemical genetic matrix, 2015)
